# Among all 5,700 compounds or so, about 280 (4.9%) were called active. How the calls were made is not given here. The list is a sample of the results.
# Experiment: exo-erythrocytic parasite development inhibition – imaging, Malaria Box, P. yoelii, HepG2-A16-CD81EGFP, dose response (AID 602156)
# Conditions: P. yoelii liver stage in HepG2-A16-CD81EGFP
row,Compound,outcome
1,CC(C)(C)CC(=O)NCCCCNc1ccnc2cc(Cl)ccc12,inactive
2,O=C(Nc1ccc(-c2nc3ccccc3[nH]2)cc1)c1cccc(C(=O)Nc2ccc(-c3nc4ccccc4[nH]3)cc2)n1,inactive
3,O=C(Nc1ccc(-c2nc3ccccc3[nH]2)cc1)c1ccc(-c2cccc([N+](=O)[O-])c2)o1,inactive
4,CCc1ccccc1N(CC(=O)NC1CCCCC1)C(=O)CCC(=O)Nc1ccccn1,inactive
5,Oc1ccc(-c2ccccc2)cc1CNC1CCCCC1,inactive
6,CCOC(=O)c1c(C)[nH]c(C)c1S(=O)(=O)N1CCCC(C(=O)N2CCN(c3cccc(C)c3C)CC2)C1 (stereo not given),inactive
7,CC1CN(C(=O)C(Cc2c[nH]c3ccccc23)NC(=O)CCl)CCN1C(=O)Nc1ccccc1 (stereo not given),inactive
8,Cc1ccc(C=Cc2ccc3ccccc3[n+]2C)cc1,inactive
9,COc1ccc(-c2c[n+](CC(=O)c3ccccc3)c3n2CCC3)cc1,inactive
10,COc1ccc(OC)c(-c2ccc(O)c(CNCC(C)c3ccccc3)c2)c1 (stereo not given),inactive
11,COc1cccc2cc(C(=O)Nc3cccc(C(F)(F)F)c3)c(=O)oc12,inactive
12,Fc1cc(F)c(C2SCCN2C(=S)Nc2cccc(C(F)(F)F)c2)c(F)c1 (stereo not given),inactive
13,CC(C)(C)CC(C)(C)Nc1c(-c2ccccc2OC(=O)c2cccc(Br)c2)nc2ccccn12,inactive
14,COc1ccccc1C=CC1=NC(=Cc2ccc(SC)cc2)C(=O)O1,inactive
15,O=C(Cn1cc([N+](=O)[O-])nc1[N+](=O)[O-])N1CCN(c2ccc(F)cc2)CC1,inactive
16,CCOc1ccc(C=C2SC(=Nc3ccccc3)NC2=O)cc1OC,inactive
17,CCOC(=O)C1CCN(C(=O)CN2C(=O)c3ccccc3C2c2c[nH]c3ccccc23)CC1 (stereo not given),inactive
18,N#CC(=Cn1cc(Cc2ccc(Cl)cc2Cl)c2ccccc21)c1nn(CCO)c(N)c1C#N,inactive
19,Cc1nnc2sc(SCc3ccc([N+](=O)[O-])cc3)nn2c1=O,inactive
20,CC1CCN(S(=O)(=O)c2ccc(C(=O)NCc3ccco3)cc2)CC1,inactive
21,CCN1CCCC1CNc1ncnc2c1[nH]c1ccc(C)cc12 (stereo not given),inactive
22,c1ccc(CCCNc2ccnc3cc4ccccc4cc23)cc1,inactive
23,COCCn1c(SCC(=O)c2ccc(C)cc2C)nnc1-c1ccco1,inactive
24,CCN(CC)CCNc1ncnc2c1[nH]c1ccc(Br)cc12,inactive
25,CC(C)CNC(=O)c1cnc(NCCCN2CCCC2)nc1NCC1CCCCC1,inactive

row,Compound,outcome
1,CC[n+]1c(/C=C2\Sc3oc4ccccc4c3N2C)ccc2cc(C)ccc21,inactive
2,c1ccc(Nc2nc(NCC3CCCO3)c3ccccc3n2)cc1 (stereo not given),inactive
3,COc1ccccc1N1C(=N)SC(=Cc2ccc(OCc3ccccc3F)cc2)C1=O,inactive
4,CC[N+](CC)=c1scc(-c2ccc([N+](=O)[O-])cc2)s1,inactive
5,COc1cc(C(=O)NCCc2cc3ccccc3[nH]2)ccc1OC1CCN(CC(c2ccccc2)c2ccccc2)CC1,inactive
6,O=C(NCCCCCCCCCCNC(=O)Nc1ccc(C2=NCCCN2)cc1)Nc1ccc(C2=NCCCN2)cc1,inactive
7,COc1ccc(-c2csc3nc(COc4cccc(C)c4)nn23)c(O)c1,inactive
8,CCCCN(C)C(=O)CSc1nc(NCc2ccccc2)c2ccccc2n1,inactive
9,Cc1ccc(N=C2SC(=Cc3c(Cl)cccc3Cl)C(=O)N2c2ccc(C)c(C)c2)cc1C,inactive
10,CCCCCCC(=O)Oc1ccccc1-c1nc2ccccn2c1NC(C)(C)CC(C)(C)C,inactive
11,CN(CCCNc1ccnc2cc(Cl)ccc12)C(=O)c1ccc(Cl)c(Cl)c1,inactive
12,Cc1c(Cl)cccc1NC(=O)C1C(C(=O)O)C2C=CC1C21CC1 (stereo not given),inactive
13,CCCCCN(C(=O)c1ccc(Br)cc1)C(CC)c1nc2ccccc2c(=O)n1-c1ccccc1OC (stereo not given),inactive
14,CCCCCCN(C(=O)c1ccccc1)C(CC)c1nc2ccccc2c(=O)n1-c1ccccc1OC (stereo not given),inactive
15,O=c1c2c(nc3cc(-c4ccc(Cl)cc4)[nH]n13)CCCC2,inactive
16,O=c1c2c(nc3cc(-c4ccc(-c5ccccc5)cc4)[nH]n13)CCCC2,inactive
17,Cc1cccc(OCC(=O)Nc2cccc(NC(=O)COc3cccc(C)c3)n2)c1,inactive
18,CCc1ccc(C(C)=NNc2nc(-c3ccccc3)cc(=O)[nH]2)cc1,inactive
19,Cc1cccc(NS(=O)(=O)c2ccc3[nH]c(=O)ccc3c2)c1C,inactive
20,COc1cc(/C=C(\C#N)c2nc3ccccc3[nH]2)ccc1OCc1ccc(C)cc1,inactive
21,Clc1ccc(Nc2nc(Nc3ccc(Cl)cc3)c3ccccc3n2)cc1,inactive
22,CCc1ccc(-n2c(C(CC)N(CCc3ccccc3)C(=O)c3cc(OC)cc(OC)c3)nc3ccccc3c2=O)cc1 (stereo not given),inactive
23,CCCCCCN(C(=O)COCc1ccccc1)C(C)c1nc2ccccc2c(=O)n1-c1cccc(Cl)c1C (stereo not given),inactive
24,Cc1ccc2c(c1)c(-c1ccccc1)c(-c1ccccc1)n2CC(O)CN1CCN(Cc2ccccc2)CC1 (stereo not given),inactive
25,CC1CC(C)CN(c2ccc([N+](=O)[O-])cc2-c2nn[nH]n2)C1 (stereo not given),inactive

row,Compound,outcome
1,COc1ccc(C=NNc2nc3ccc(Cl)cc3[nH]2)cc1OC,inactive
2,COc1ccc(C=C2SC(=N)N(c3ccc4c(c3)OCO4)C2=O)cc1OC,inactive
3,COc1ccc(C(OCC(=O)N2CCN(Cc3ccccc3)CC2)c2ccccc2)cn1 (stereo not given),inactive
4,O=C(Nc1ccc(C2=NCCN2)c(Cl)c1)c1cccc(C(=O)Nc2ccc(C3=NCCN3)c(Cl)c2)c1,inactive
5,CC1CC(C)CN(S(=O)(=O)c2ccc(C(=O)Nc3ccc(-c4nc5ccccc5o4)cc3)cc2)C1 (stereo not given),inactive
6,Cc1ccc2cc3c(N)c4cccc(C)c4nc3nc2c1,inactive
7,CCOc1ccc(Nc2[nH]c(=O)sc2C2=c3cc(Br)ccc3=NC2=O)cc1,inactive
8,Cc1ccc(O)c(NC(=O)c2cnn3c(C(F)(F)F)cc(-c4ccc(F)cc4)nc23)c1,inactive
9,O=C(C=Cc1cccnc1)C12CC3CC(CC(C3)C1)C2,inactive
10,O=C1NN(c2ccccc2)C(=O)C1=C1C(=O)N(Cc2cccc3ccccc23)c2ccccc21,inactive
11,Cc1cc2ncn(N=Cc3cccnc3)c2cc1C,inactive
12,CCOC(=O)c1c(C)n(-c2ccccc2)c2ccc(OC(=O)c3ccccc3NC(=O)CC)cc12,inactive
13,CC(C)=CCCC(C)=CCCC(C)NCCN1CCNCC1 (stereo not given),inactive
14,C=CCNC(=O)c1ccc2c(c1)N=CN(CCOc1ccccc1)C2,inactive
15,Cn1c(SCC2CCCO2)nnc1C1CCN(C/C=C/c2ccccc2)CC1 (stereo not given),inactive
16,Cc1cc(S(=O)(=O)N2CCN(Cc3ccccc3)CC2)ccc1-n1cnnn1,inactive
17,COc1ccc(S(=O)(=O)ON=C2C=C(C(C)C)C(=O)C=C2C)cc1,inactive
18,COc1ccc(NC(=O)C2c3ccccc3C(=O)N(CC(C)C)C2c2cccs2)cc1OC (stereo not given),inactive
19,COc1ccc(NC(=O)/C=C/c2ccccc2Cl)cc1,inactive
20,O=C1CC(c2ccccc2)CC2=C1C(c1cc(F)ccc1F)Nc1ccccc1N2 (stereo not given),inactive
21,CCCCC(CC)C(=O)N1CCN(C(C)c2nc3ccc(Cl)cc3c(=O)n2C)CC1 (stereo not given),inactive
22,CCCCCCCCC(=O)N1CCN(C(CC)c2nc3ccccc3c(=O)n2C)CC1 (stereo not given),inactive
23,CC(c1nc2ccccc2c(=O)n1-c1ccc(Br)cc1)N1CCN(S(=O)(=O)c2ccc3ccccc3c2)C(C)C1 (stereo not given),inactive
24,CC(c1nc2ccc(Cl)cc2c(=O)n1C)N1CCN(C(=O)C(C)(C)C)CC1 (stereo not given),inactive
25,CCCCCCCCCC(=O)N1CCN(C(CC)c2nc3ccccc3c(=O)n2C)CC1 (stereo not given),inactive

row,Compound,outcome
1,CCC(NC1CCCCC1)c1nc2ccccc2c(=O)n1C (stereo not given),inactive
2,COc1ccc(/C=C2\N=C(c3ccc(Cl)cc3)N(c3ccccc3)C2=O)cc1OC,inactive
3,O=C(NCCCNC(=O)Nc1cccc(C2=NCCN2)c1)Nc1cccc(C2=NCCN2)c1,inactive
4,CC(C)c1ccc(NC(=O)C=Cc2ccccc2Cl)cc1,inactive
5,COC(=O)c1sccc1S(=O)(=O)N1CCCC(c2[nH]ncc2-c2ccccc2)C1 (stereo not given),inactive
6,Cc1cccc(Nc2nc3nonc3nc2NN=Cc2cccs2)c1C,inactive
7,O=C(NCCC(c1ccccc1)c1ccccc1)c1cccc([N+](=O)[O-])c1,inactive
8,COC(=O)c1ccc(C=NNc2cc(C)nc3ccc(OC)cc23)cc1,inactive
9,O=S(=O)(/C=C/c1ccccc1)NCCCCNc1ccnc2cc(Cl)ccc12,inactive
10,CCN(CC)Cc1cc(Nc2nc3ccccc3[nH]2)cc(CN(CC)CC)c1O,inactive
11,CC[n+]1c(C=C2Sc3ccccc3N2C)ccc2ccc(C)cc21,inactive
12,O=C(CNCCc1ccccc1)NC(c1ccccc1)c1ccccc1,inactive
13,O=C(c1c2c(nc3ccccc13)CCC2)N1CCc2ccccc21,inactive
14,O=C(O)c1cc([N+](=O)[O-])ccc1Oc1cncc(Cl)c1,inactive
15,CCCN(CCC)CC(O)COc1ccccc1C(=O)Nc1ccccc1 (stereo not given),inactive
16,CCn1c(SCC(=O)N(c2ccccc2)c2ccccc2)nc2sc3c(c2c1=O)CCN(C)C3,inactive
17,Cc1cccc(CCNc2cc(C)nc3ncnn23)c1,inactive
18,COc1ccccc1N1CCN(C(=O)Nc2ccc3ccccc3c2)CC1,inactive
19,Oc1ccc(-c2cnccn2)cc1CNC1CCN(Cc2ccccc2)CC1,inactive
20,CC1(C)C2CCC1(C)C(NCc1ccccc1O)C2 (stereo not given),inactive
21,COc1ccc(OC)c(-c2ccc(O)c(CNCc3ccccc3OC)c2)c1,inactive
22,COc1ccc(CNC(=O)C2CNCC2c2ccc(C(F)(F)F)cc2)cc1 (stereo not given),inactive
23,COc1cccc(CNC(=O)[C@@H]2CNC[C@H]2c2ccc(C(F)(F)F)cc2)c1,inactive
24,CCCCCN1/C(=C\C=C\c2n(CC)c3cc(Cl)c(Cl)cc3[n+]2CCCCC)N(CC)c2cc(Cl)c(Cl)cc21,inactive
25,COc1ccc(-c2cc(C(=O)NCc3cccnc3)no2)cc1OC,inactive

# Reference: PubChem BioAssay AID602156 (GNF / Scripps Winzeler lab, 2011)
